# Bioassay records deposited in PubChem by several laboratories.
# TLR9-MyD88 block – blocks human TLR9 binding to MyD88; Q9NR96+Q99836; CHO BLA complementation TLR9-MyD88, CCF4 FRET ratio; inhibition, % at 4.98 µM; actives 0.21% (n = 340,000); AID 504734;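 active means inhibition above the mean over all tested compounds plus 3 SD, cut at about 21% in these data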;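 further: 0% = DMSO only wells and 100% = clavulanate BLA inhibitor control wells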
# ABCB6 inh 2 – blocks the human ABCB6 transporter; AID 602162; fluorescence ratio to DMSO, % at 10 µM; K562-ABCB6 porphyrin accumulation, flow cytometry, 1 h; active compounds read low; actives 0.19% (n = 360,000);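 active means fluorescence ratio to DMSO below 75%, the collection mean minus 3 SD; inconclusive means too few cells collected in the well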;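 further: signal is porphyrin accumulated inside mitochondria; 100% equals median channel fluorescence of DMSO control wells; lower ratio means ABCB6 inhibition with less porphyrin fluorescence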
# Myeloid diff MLP – myeloid differentiation induction | ER-HoxA9 myeloid progenitors, lysozyme-GFP differentiation, flow cytometry | calls only at 10 µM | actives 1% (n = 360,000) | AID 624256;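 active means normalized GFP-positive differentiation at or above the plate's own cutoff, the solvent-only control mean plus 3 SD; inconclusive means no clear call, values can overlap the other calls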;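 further: cells exposed to compound for four days before flow analysis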
# NOD2 RIPK2 PPI – blocks binding of human NOD2 to RIPK2; O43353; CHO BLA complementation NOD2-RIPK2, CCF4 ratio; inhibition, % at 4.98 µM; actives 0.38% (n = 360,000); in the data active means inhibition above about 21%;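 further: 0% = vehicle only and 100% = reference blocker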
# TLR4-MyD88 BLA – inhibitors of human TLR4-MyD88 binding; HeLa CL3-4 TLR4/MyD88 BLA complementation, FRET ratio; inhibition, % at 8.4 µM; actives 0.18% (n = 200,000); in the data active means inhibition above about 25%;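 further: 0% = vehicle and 100% = reference inhibitor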
# ABCB6 inh CP1 – human ABCB6 transporter inhibition; K562-ABCB6 porphyrin accumulation, flow cytometry, 1 h; active compounds read low; ratio response (% of DMSO), % at 10 µM; shares compounds with ABCB6 inh 2; 700 tested, under 10 active; AID 602430;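 active means repeat-averaged ratio response below 75% of DMSO, the collection mean minus 3 SD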;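 further: median porphyrin fluorescence at 575 nm with 488 nm excitation from mitochondria; lower ratio means less porphyrin signal so ABCB6 inhibition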
# * = called active by the depositor; i = inactive; ? = inconclusive; . = not tested or not shown. Hits are enriched below; roughly 1.7% of the tested compounds scored in any of these assays.
SMILES,TLR9-MyD88 block,ABCB6 inh 2,Myeloid diff MLP,NOD2 RIPK2 PPI,TLR4-MyD88 BLA,ABCB6 inh CP1
O=C(Nc1ccccc1Oc1ccccc1)c1cnccn1,11,100,i,7,3,.
COC(=O)c1ccc(NC(=O)CSCc2ccccc2)cc1,5,189,i,-2,-1,.
COc1ccc(C(=O)NCc2nnc(SCC(=O)Nc3nc4ccccc4s3)o2)cc1OC,-17,98,i,-8,-2,.
COc1cnc(-c2ccccn2)nc1Sc1ccc(F)cc1,5,103,i,1,-8,.
Cc1nc(SCC(=O)N2CC(=O)Nc3ccccc32)nc(C)c1C,5,97,i,-3,15,.
COc1ccc(-c2ccc(C(=O)NCc3ccncc3)c3occc23)c(C)c1,.,69*,i,7,.,98
CSc1ccccc1NC(=O)c1cc2c(=O)n3ccccc3nc2s1,13,102,i,6,.,101
Cc1cc(C)cc(CC(=O)N2CCC2(C)C(=O)NS(=O)(=O)c2cccc(F)c2)c1 (centres undefined),.,100,i,-6,.,103
CC(=O)Nc1cccc(OCCCNC(=O)c2cccc3ccccc23)c1,.,98,i,2,.,.
CS(=O)(=O)Nc1cccc(NC(=O)C2Cc3c(-c4cccc(C(N)=O)c4)ccnc3O2)c1 (centres undefined),.,61*,i,3,.,100
O=C(NCCOc1ccccc1)C(=O)c1c[nH]c2ccccc12,-5,100,i,7,.,.
CNC(=O)c1cc(C(=O)c2ccc(C(F)(F)F)cc2F)c[nH]1,-6,98,i,-5,-12,.
O=C(CN1c2cccc3cccc(c23)S1(=O)=O)NCc1ccccc1Cl,-1,74*,i,-4,.,103
NC1=NC(=O)/C(=C/c2ccc(OCC(=O)O)cc2)S1,-12,94,i,3,.,.
CC(C)(C)OC(=O)N[C@H](C(=O)OC(C)(C)C)c1ccc2c(c1)OCO2,-6,101,i,-5,.,.
COc1cc(-c2cnc3c(NC=O)cc(-c4cccc(C(F)(F)F)c4)cn23)cc(OC)c1OC,.,103,.,-6,.,.
CC1(C(=O)NS(=O)(=O)c2ccc(C#N)cc2)CCN1C(=O)Cc1cccc2ccccc12 (centres undefined),.,65*,i,-1,.,99
NC(=O)C1CCN(C(=O)c2cc(-c3ccc(Cl)s3)nc3ccccc23)CC1,13,96,i,-11,.,.
COc1cccc(NC(=O)N(Cc2ccco2)C(C)c2cccs2)c1 (centres undefined),7,73*,i,-10,-4,106
O=C(O)CCCCCCCCCCP(=O)(c1ccccc1)c1ccccc1,-5,94,i,-7,.,.
CCC(=O)Nc1ccc2c(c1)nc1n2CCSC1,4,70*,i,2,5,99
CC(N=C1NS(=O)(=O)c2ccccc21)C(=O)OCC(=O)N(C)C1CCS(=O)(=O)C1 (centres undefined),1,101,i,-3,.,.
COCCCNC(=O)CCc1nnc2ccc(N3CCC(C)CC3)nn12,1,94,i,-8,.,102
CCN(CC)C1=CC(=[N+]2CCCC2)CC(C)(C)C1,-8,67*,i,2,7,103
CC1(C(=O)NS(=O)(=O)c2ccc(C#N)cc2)CCN1C(=O)CC1CC1 (centres undefined),.,96,i,1,.,.
COc1cccc(CN2CCNC(=O)C2CC(=O)NCc2cn3ccccc3n2)c1OC (centres undefined),9,73*,i,-1,12,97
Cc1ccc(C(=O)Nc2cc(C)nn2CCC#N)cc1,-5,74*,i,-9,.,97
C/C(=N\OC(=O)C1CC1)C1CC1c1ccc(F)cc1 (centres undefined),4,100,i,-8,-5,.
